Sampled rows, rich in hits. Any-hit rate of the full collection: about 1.1%.
ERK EGF block = inhibitors of EGF-stimulated ERK signaling pathway | HEK293-V1b, EGF-stimulated phospho-ERK AlphaScreen | Potency, µM (series often up to 11.5 µM), without a hit: at the highest dose activity change, negative = inhibition, actives largely listed as inhibitors | hit rate 0.41% among 130,000 | AID 1454;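 further: plate controls were stimulated vehicle wells for no effect and unstimulated vehicle basal for full effect; nearly all actives have a fitted effect of over 55% in size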
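After overnight plating in 1% FBS, HEK293-V1b cells received test compound for half an hour, then a 5 min pulse of EGF (25 nM); ERK phosphorylation in lysates was read by bead-based AlphaScreen.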
KinaseGlo FLuc = counter-screen: inhibitors of Kinase-Glo firefly luciferase | Q27757 | Kinase-Glo luciferase, ATP luminescence, 8 min | hit rate 0.28% among 200,000 | Potency, µM (top dose mostly 38.3 µM), inactives show at the highest dose activity change, negative = inhibition, usual class: inhibitors | AID 1379; further: nearly all actives have a fitted effect of over 60% in size
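Light output from Kinase-Glo luciferase with luciferin and 10 uM ATP in 50 mM imidazole pH 7.2, KCl, MgCl2, Tween 20, BSA; compound pin-delivered, 8-min ambient incubation, then luminescence read.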
IMPase Li cell = IMPase inhibition in cells with lithium potentiation | CHO-M1 cells, IP1 TR-FRET (IP-One), carbachol + lithium | hit rate 0.35% among 210,000 | Potency, µM (doses to about 59.4 µM), inactives show top-dose activity, negative = IMPase inhibition, actives largely listed as inhibitors;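 further: IP1 builds up when IMPase is blocked and the TR-FRET signal falls; plate controls were basal vehicle for no effect and high inhibitor control for full effect; nearly all actives have a fitted effect of over 50% in size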
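Lithium-sensitised IP1 accumulation assay; M1-expressing CHO cells treated 30 min at 37C with compound. Competitive antibody detection by time-resolved FRET followed a 10 min room-temperature lysis step.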
NPSR antag = antagonists of human neuropeptide S receptor cAMP signaling; Q6W5P4; AID 1461; Potency, µM (doses to about 38.3 µM), without a hit: at the top dose activity change, negative = inhibition, most hits filed as inhibitors; hit rate 1% among 220,000; CHO-NPSR cells, cAMP TR-FRET, antagonist mode; further: nearly all actives have a fitted effect of over 50% in size
Target sequence (Q6W5P4 whole entry, looked up): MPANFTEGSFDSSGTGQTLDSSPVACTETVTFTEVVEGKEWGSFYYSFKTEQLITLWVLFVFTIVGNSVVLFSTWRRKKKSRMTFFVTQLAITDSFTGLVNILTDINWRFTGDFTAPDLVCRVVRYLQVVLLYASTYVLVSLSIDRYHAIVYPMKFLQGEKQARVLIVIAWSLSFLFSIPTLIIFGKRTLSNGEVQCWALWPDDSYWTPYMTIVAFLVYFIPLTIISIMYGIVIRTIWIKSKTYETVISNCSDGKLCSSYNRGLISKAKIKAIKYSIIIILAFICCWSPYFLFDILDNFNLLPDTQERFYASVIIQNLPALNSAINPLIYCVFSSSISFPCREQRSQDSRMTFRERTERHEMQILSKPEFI
* = called active by the depositor; ? = inconclusive; . = no result shown; ! = a repeat was not active; [ ] = dose if it differs, or a comment. The call rests on the fitted dose curve; in most records, active means well fitted curve in the direction sought with a large enough effect; inconclusive means small, poorly fitted or top-dose-only effect, or another doubt; inactive means no such curve, though single readings can be large; an effect the other way counts as inactive or inconclusive. Unless noted, on the % scale 0 is the no-effect control and ±100 the full control effect; potency means the concentration at half of the fitted maximal effect.

SMILES | ERK EGF block | KinaseGlo FLuc | IMPase Li cell | NPSR antag
Nc1c(S(=O)(=O)O)cc(Nc2ccc(Nc3nc(Cl)nc(Nc4ccc(S(=O)(=O)O)cc4)n3)c(S(=O)(=O)O)c2)c2c1C(=O)c1ccccc1C2=O | 25.1µM* | ? | 30.1% | ?
Cc1ccc(/C=N/c2sc3c(c2C#N)CCC3)o1 | . | 11.2µM* | -3.3%[38.3 µM] | -7.0%[46.1 µM]
CN(C)S(=O)(=O)c1cccc(-c2nn(-c3ccccc3)cc2/C=C(\C#N)c2nc3ccccc3[nH]2)c1 | -8.1% | 0.7% | -3.1% | -23.2%
CC(=O)Nc1cccc(NC(=O)c2cc3ccccc3o2)c1 | . | -18.6% | -4.4%[38.3 µM] | -23.5%[46.1 µM]
CC#C[C@]1(O)CC[C@H]2[C@@H]3CCC4=CC(=O)CCC4=C3[C@H](c3ccc(N(C)C)cc3)C[C@@]21C | -9.7% | -1.9% | 21.6% | .
COc1ccc2nc(N=Nc3ccc(O)c4ccccc34)sc2c1 | 7.08µM* | -20.3% | 6.3% | -3.6%
O=[N+]([O-])c1ccc2c(c1)Cc1cc(N=Cc3ccc4c(c3)OCO4)ccc1-2 | . | 2.9%[7.66 µM] | -3.1% | .
N#Cc1c(/N=C/c2ccc(Br)s2)sc2c1CCC2 | 3.0% | -0.3% | 1.4% | 1.7%[46.1 µM]
O=[N+]([O-])c1cc(C(F)(F)F)cc([N+](=O)[O-])c1NN=C1CCCCC1 | 17.8µM* | 3.1% | 5.0% | 1.9%[46.1 µM]
Cc1nc(SCC(=O)Nc2ccc3c(c2)OCO3)c(C#N)c2c1CCCC2 | . | 0.7% | 46.4%[38.3 µM] | ?
COc1cccc(-c2cc(NCc3ccccc3)ncn2)c1 | . | . | -10.3% | .
CCOC(=O)c1c(C)c(C(=O)Nc2ccc3c(c2)OCO3)c(C)n1C | . | -2.7% | -8.9%[38.3 µM] | -16.4%[46.1 µM]
Cc1cc(C(=O)N/N=C/c2ccc3c(c2)OCO3)c(C)o1 | -1.5% | 12.6µM* | 8.8% | 7.9%
Cc1ccc(-n2c(C)cc(C3=NNC(=NC4CC4)SC3)c2C)cc1C | 10.0% | -5.9% | 24.0% | 10µM*
O=C(Nc1nc2ccccc2[nH]1)c1ccccc1F | . | 2µM* | -5.9%[38.3 µM] | -10.4%[46.1 µM]
COc1ccc(Oc2nc(-c3cccnc3)nc3ccccc23)cc1 | 5.5%[57.5 µM] | . | . | -34.9%
CCN1C(=O)/C(=C/C=C2\C=CN(CC)c3ccccc32)SC1=S | ? | -26.2% | 102.8% | 3.16µM*
CN(C)c1ccnc2c[cH-]cc12.[Fe].c1ccc(-[c-]2[c-](-c3ccccc3)[c-](-c3ccccc3)[c-](-c3ccccc3)[c-]2-c2ccccc2)cc1 (centres undefined) | 3.16µM* | . | . | -12.2%
N#Cc1ccccc1Sc1ccccc1N | . | 2.1% | 1.4%[38.3 µM] | -12.3%[46.1 µM]
COc1ccc(NS(=O)(=O)c2ccc(I)cc2)cc1N1CCN(C)CC1 | -7.6% | 5.2% | 12.2% | .
N#C/C(=C/c1ccc(N2CCCCC2)o1)c1cccc(F)c1 | . | -4.5% | 30.5%[38.3 µM] | 10µM*
CCCCN1C=CC(=C2C(=O)c3ccccc3C2=O)C=C1 | -15.5% | 1.12µM* | -22.3% | -20.3%
COc1ccc(/C=N/Nc2nc(-c3cccnc3)nc3ccccc23)cc1OC | ? | . | . | -7.4%
CC(=O)N1CCc2c(sc(NC(=O)c3ccc([N+](=O)[O-])o3)c2C#N)C1 | -0.2% | -20.0% | 34.4% | 2.51µM*
CCN1C(=O)/C(=C\C=C2/C=CC=CN2CC)SC1=S | 25.1µM* | ? | 36.1% | -55.9%
SMILES | ERK EGF block | KinaseGlo FLuc | IMPase Li cell | NPSR antag
COCCn1c(=NC(=O)c2nc3ccccc3s2)sc2cc(S(C)(=O)=O)ccc21 | -11.8% | 0.2% | 22.4µM* | ?
c1ccc(-c2nnc(-c3ccccn3)nc2NC2CCCCC2)cc1 | . | -7.0% | 23.3%[38.3 µM] | 10µM*
CCCCc1nc2ccn(CC(=O)N(C)C)c(=O)c2n1Cc1ccc(-c2ccccc2-c2nn[nH]n2)cc1 | . | 4.4%[39.9 µM] | 3.4% | .
O=C(N/N=C/c1cn(-c2ccccc2)nc1-c1cc2ccccc2o1)c1cccnc1 | 7.08µM* | -4.9% | 16.6% | -29.0%
CC1=NOC(=O)/C1=C/c1ccc(-c2ccc(Cl)cc2)o1 | . | 12.6% | 22.8%[38.3 µM] | ?
CN1/C(=C\C=N\O)C(C)(C)c2ccccc21 | 5.8% | 4.3% | -14.6% | 9.7%
Cc1ccc(NC(=S)c2nc3ccccc3[nH]2)c(C)c1 | 12.9% | -13.8% | 9.7% | -11.2%
Cc1nn(-c2nc3ccccc3[nH]2)c(=O)c2ccccc12 | -2.9% | 1.41µM* | 9.5% | -11.9%
O=C(O)C1CCC(Cn2c(SCc3cc(=O)n4cc(Br)ccc4n3)nc3ccsc3c2=O)CC1 (centres undefined) | -5.8% | 1.2% | 10µM* | 7.94µM*
c1cncc(-c2ccc3ncnc(NCCN4CCOCC4)c3c2)c1 | . | . | 15.5% | .
CC1CCCC(C)N1/N=C/C=C/c1ccccc1[N+](=O)[O-] (centres undefined) | 20µM* | 1.7% | 27.3% | -19.7%
Cc1cccc(C(=O)N/N=C/c2ccc3c(c2)OCO3)n1 | . | -7.7% | -10.7%[38.3 µM] | -4.8%[46.1 µM]
CN1Cc2c(N3CCOCC3)nc3sc(C(=O)c4ccccc4)c(N)c3c2CC1(C)C | -15.2%[57.5 µM] | . | . | 12.6µM*
COc1cc(OC)c2c(c1)OC(=O)CC2c1ccccc1OC (centres undefined) | . | 3.3%[39.9 µM] | 4.7% | .
COc1ccccc1N1CCN(/N=C/C=C\c2ccccc2[N+](=O)[O-])CC1 | 25.1µM* | 0.0% | 17.8% | -24.7%
CC(C)n1c(=S)[nH]c2scc(-c3cccs3)c2c1=O | -7.3%[57.5 µM] | . | . | 19.4%
CCc1c2c(nc3ccc(OC)cc13)COC2 | -4.6% | -5.3% | 4.1% | .
CCN1C(=O)/C(=C2/C=CC=CN2C)SC1=S | . | -1.6% | 61.4%[38.3 µM] | -13.0%[46.1 µM]
C[C@@]1(CO)[C@H](O)CC[C@]2(C)[C@@H]1CC[C@H]1C[C@H]3C[C@]12CC[C@]3(O)COC(=O)CN | . | -7.2%[7.66 µM] | -5.2% | .
CCOC(=O)c1c(C)[nH]sc1=S | . | 4.7% | 14.1µM* | ?
O=C1C(Nc2ccccc2)=C/C(=N/S(=O)(=O)c2cccs2)c2ccccc21 | 14.1µM* | ? | 23.9% | -54.8%
CC(=O)Nc1ccc(NC2=C(Cl)C(=O)c3ccccc3C2=O)cc1 | 22.0% | ? | 73.9% | 10µM*
Cc1[nH]c(-c2ccc3c(c2)OCO3)nc1C(=O)O | . | 11.2µM* | 4.5%[38.3 µM] | -10.2%[46.1 µM]
CCCCNC1=CC(=O)C(=O)c2ccccc21 | 8.1% | -5.5% | 10.9% | 8.2%
COCCCNC(=O)c1ccccc1Oc1ccccc1 | . | 1.4% | -8.6%[38.3 µM] | -13.2%[46.1 µM]
SMILES | ERK EGF block | KinaseGlo FLuc | IMPase Li cell | NPSR antag
COc1ccccc1OCc1nc2ccccc2[nH]1 | . | -10.1% | 5.7%[38.3 µM] | -0.3%[46.1 µM]
O=C(Nc1ccc2cn[nH]c2c1)c1c(Cl)cccc1Cl | -8.8% | 1.6% | 2.3% | -9.5%[46.1 µM]
CO[C@@H]1/C=C\O[C@]2(C)Oc3c(C)c(O)c4c(O)c(c(CN5CCN(C)CC5)c(O)c4c3C2=O)NC(=O)/C(C)=C\C=C[C@@H](C)[C@@H](O)[C@H](C)[C@@H](O)C(C)[C@H](OC(C)=O)[C@@H]1C (some centres undefined) | . | -2.4%[7.66 µM] | 2.9% | .
O=C(O)CSc1n[nH]c(=O)[nH]c1=O | . | -3.8%[7.66 µM] | 8.6% | .
Nc1nc(N)c2nc(-c3ccccc3)c(N)nc2n1 | -5.5% | -0.8% | 12.6µM*! | -5.1%
CN(C)c1ccc(/C=C/C(=O)c2cc(Cl)ccc2O)cc1 | 14.1µM* | . | . | 5.0%[7.67 µM]
CCn1c(=S)[nH]c2scc(-c3cccs3)c2c1=O | -5.5% | 0.3% | ? | 10µM*
